Only some compounds are listed: those with a hit (about 2.1% of all), similar ones and a draw of the others.
TDP43 rescue = rescues yeast growth from TDP-43 toxicity | 410,000 compounds, 1.8% hits | Potency, µM (top dose mostly 46.1 µM), for the others: at the highest dose growth rescue (activation), usual class: activators | TDP-43 expressing yeast growth rescue, BacTiter-Glo, 24 h | AID 652104; further: % of control where 0% means no effect; nearly all actives have a fitted effect of over 50% in size
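Readout is BacTiter-Glo luminescence of cell growth, so inhibitors register as activators. TDP-43-expressing yeast at OD600=0.02 in galactose medium, after raffinose pregrowth to mid-log, were incubated with compound for 24 hr at 30 deg C.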
FUS yeast rescue = suppressors of FUS proteinopathy in yeast; 390,000 compounds, 0.24% hits; S. cerevisiae FUS-expressing, growth rescue, OD600, 24 h; Potency, µM (titrated, usually from 76.6 µM), most hits filed as activators;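 further: plate controls were DMSO vehicle for no effect and reference control for full effect; nearly all actives have a fitted effect of over 55% in size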
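Quantitative HTS measuring growth restoration of FUS-toxic yeast. Galactose-induced cells (OD 0.005) were exposed 24hr at 30C to compounds at several concentrations, then absorbance at 600 nm was recorded.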
PTAP TSG101 blk = blocks PTAP/TSG101 interaction to inhibit HIV-1 budding. Potency, µM (highest dose often 115 µM), for the others: at the top dose activity change, negative = inhibition, most hits filed as inhibitors. Q99816. Fluorescence polarization, FITC-PTAP peptide / Tsg101 binding. 340,000 tested, under 10 active. AID 493005; active means well fitted inhibition curve with a large enough effect in the main read-out, with a control signal flat, not every such curve was filed as active; inconclusive means small, poorly fitted or top-dose-only effect, or effect the other way, or a change in a side signal; inactive means no such curve, though single readings can be large or run the other way; further: % of control where 0% means no effect
Target sequence (Q99816 whole entry, looked up): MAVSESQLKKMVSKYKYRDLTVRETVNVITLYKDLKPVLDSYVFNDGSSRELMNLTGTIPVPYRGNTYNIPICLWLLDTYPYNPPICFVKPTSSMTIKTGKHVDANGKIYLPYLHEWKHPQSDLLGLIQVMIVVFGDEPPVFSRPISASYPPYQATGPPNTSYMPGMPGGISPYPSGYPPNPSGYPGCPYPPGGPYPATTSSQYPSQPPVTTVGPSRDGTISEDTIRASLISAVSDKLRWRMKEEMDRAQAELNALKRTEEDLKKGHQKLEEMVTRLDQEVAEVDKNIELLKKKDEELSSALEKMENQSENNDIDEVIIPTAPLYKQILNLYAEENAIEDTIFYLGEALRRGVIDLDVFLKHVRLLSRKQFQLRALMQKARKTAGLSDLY
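Steps: Tsg101 binding domain dispensed (10 uM final), compounds pinned in DMSO, FITC-labeled PTAP-motif peptide added (50 nM final); after 20 min binding at room temperature, polarization measured.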
Abeta yeast res = A-beta toxicity reversal in yeast | yeast expressing A-beta42, growth rescue, OD600, 48 h; response scale: 0% DMSO, 100% iron-clioquinol control | 410,000 compounds, 0.063% hits | AID 1347071 | Potency, µM (doses to about 46.1 µM), usual class: activators; further: nearly all actives have a fitted effect of over 55% in size
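Yeast growth medium received pinned compounds, then yeast cells expressing toxic A-beta were added; plates incubated at 30 C for 48 hr. Growth read as absorbance at 600 nm, normalized to DMSO and equimolar FeCl3 plus clioquinol controls.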
aSyn yeast inh = alpha-synuclein toxicity inhibition in yeast | Yeast expressing alpha-synuclein, growth rescue, BacTiter-Glo, 24 h | Potency, µM (highest dose often 46.1 µM), for the others: at the top dose growth rescue (activation), most hits filed as activators | 370,000 compounds, 0.14% hits | AID 652106; further: % of control where 0% means no effect; nearly all actives have a fitted effect of over 65% in size
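Readout is rescue of growth in alpha-synuclein-expressing yeast, so inhibitors of toxicity appear as activators. Growth after 24 hr at 30 deg C in galactose medium is quantified by luminescence.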
* hit, by the source's call; i = inactive; ? = inconclusive; . = no result shown. Unless noted, the call rests on the fitted dose curve; in most records, active means well fitted curve in the direction sought with a large enough effect; inconclusive means small, poorly fitted or top-dose-only effect, or another doubt; inactive means no such curve, though single readings can be large; an effect the other way counts as inactive or inconclusive. Potency means the concentration at half of the fitted maximal effect.

SMILES	TDP43 rescue	FUS yeast rescue	PTAP TSG101 blk	Abeta yeast res	aSyn yeast inh
C=CC[C@H](CC(=O)N[C@H](CO)Cc1ccccc1)C(=O)N[C@H](COC(=O)[C@@H](CC=C)CC(=O)OC(C)(C)C)Cc1c[nH]c2ccccc12	-11.2%	17.8µM*	-1.0%	i	-4.3%
O=C(COC(=O)c1cccc2c1C(=O)c1ccccc1C2=O)NC1CCCCC1	?	i	-1.2%	i	4.3%
CCOC(=O)c1c(-c2ccccc2)nnn1-c1nc(OCC)nc(N2CCCCC2)n1	22.4µM*	i	-3.2%	i	-26.3%
O=C(O)c1ccc(NCc2cccc(Br)c2)cc1	11.2µM*	i	-5.4%	i	?
O=C1Nc2ccccc2C(=O)C1(Cl)Cc1ccccc1 (configuration not stated)	35.5µM*	i	-1.7%	i	-51.8%
CCOCCCNC(=S)N1CCN(c2nc(-c3ccccc3)cs2)CC1	20µM*	i	-6.3%	?	-3.6%
CCOC(=O)Nc1ccc(/C=C/c2ccnc3ccccc23)cc1	.	.	.	.	-8.9%
O=C(Nc1ccon1)Nc1cccc(Cl)c1Cl	12.6µM*	i	-0.2%	i	1.3%
Cc1ccc(C(=O)OCc2cc(=O)n3ccsc3n2)s1	28.3%	i	1.8%	i	2.8%
CC(C)C(=O)NC(c1cccc([N+](=O)[O-])c1)c1ccc2cccnc2c1O (configuration not stated)	35.5µM*	i	-3.2%	i	-39.4%
Cc1cc2c(c(Sc3ccccc3)n1)C(=O)OC2	3.16µM*	i	-8.6%	i	.
Cc1ccc(NC(=S)NCc2ccc3c(c2)OCO3)cc1	22.4µM*	i	-0.2%	i	-3.0%
COc1ccc(OC)c2c1C(=O)c1ccccc1C2=O	25.1µM*	i	?	i	-4.9%
Cn1c(N)c(C(=O)COC(=O)C2CCCC2)c(=O)n(C)c1=O	-13.4%	i	-2.8%	i	-3.6%
CC(=O)N1CCc2cc(S(=O)(=O)NCCC(=O)NCc3ccc(Cl)cc3)ccc21	.	i	.	.	.
CSc1nnc(Nc2ccccc2C)s1	11.2µM*	i	-3.3%	i	3.2%
COC(=O)c1ccsc1NC(=O)CCc1ccccc1	?	i	-0.4%	i	0.0%
CCOC(=O)C1CCN(c2nc3c(S(=O)(=O)c4ccccc4)nnn3c3ccc(Cl)cc23)CC1	18.3%	i	.	i	.
c1ccc(N2CCN(Cc3nc4ccccc4[nH]3)CC2)nc1	-4.7%	i	-7.3%	i	-8.0%
C[C@H]1C2CC(OC(=O)Nc3cccc(C(F)(F)F)c3)C(C2)[C@H]2CCCCN21 (some centres not stated)	.	i	.	.	.
C=CCNC(=O)c1nc2ccccc2s1	9.0%	i	-3.5%	i	-5.0%
Nc1cccc(/C=C2\C=Cc3ccccc32)c1	.	.	.	.	3.0%
Cc1ccc(C)c(NC(=S)NCCc2ccc(F)cc2)c1	?	i	-4.8%	?	2.0%
Cc1cc(NC(=O)CSc2nnc(Nc3ccccc3C)s2)no1	1.5%	i	0.7%	i	8.0%
Cc1ccc(NC(=O)CN(C)S(=O)(=O)c2ccc(Cl)s2)c(O)c1	9.9%	i	-4.4%	i	-0.8%
SMILES	TDP43 rescue	FUS yeast rescue	PTAP TSG101 blk	Abeta yeast res	aSyn yeast inh
Cc1ccc(C(C#N)=Cc2ccc3c(c2)OCO3)cc1	0.0%	i	.	i	0.7%
Cc1c(NS(=O)(=O)c2ccc3c(c2)OCCO3)cccc1-c1nc2cccnc2s1	35.5µM*	i	1.2%	i	?
COc1cc(/C(C#N)=C/c2cccc3ccccc23)c([N+](=O)[O-])cc1OC	-2.1%	i	-3.3%	i	4.6%
CC[C@@H](C)[C@H]1O[C@]2(CC[C@H]1C)C[C@@H]1C[C@@H](CC=C(C)[C@@H](O[C@H]3C[C@H](OC)[C@@H](O[C@H]4C[C@H](OC)[C@@H](O)[C@H](C)O4)[C@H](C)O3)[C@@H](C)C=CC=C3CO[C@@H]4[C@H](O)C(C)=C[C@@H](C(=O)O1)[C@]34O)O2	.	.	.	.	3.6%
CCCCn1nnnc1C(c1cc2ccccc2o1)N(CCN(C)C)Cc1ccccc1 (configuration not stated)	0.0%	i	.	i	3.0%
COc1cccc(CNC(=O)c2ccc3c(c2)nc2n3CCCCC2)c1OC	0.5%	i	.	i	.
COc1ccc(CN(N=O)C2CC(=O)N(c3ccc(OC)cc3)C2=O)cc1 (configuration not stated)	18.0%	i	-0.4%	i	6.7%
COc1ccc(C(O)c2nc(-c3ccc(F)c(Cl)c3)cs2)cc1 (configuration not stated)	11.2µM*	i	.	?	12.6µM*
Cc1csc(NC(=O)CSc2ccc([N+](=O)[O-])cn2)n1	12.6µM*	i	-3.4%	i	2.7%
CCc1nn(CC(=O)NC(C)C)c(=O)c2cc3cc(F)ccc3n12	20.9%	i	.	i	.
O=C(CCC1N=C2c3ccccc3N=C(SCC(=O)Nc3ccc(F)cc3)N2C1=O)NCc1cccs1 (configuration not stated)	35.5µM*	?	.	i	.
Cc1c(NS(=O)(=O)c2cccs2)cccc1-c1nc2cccnc2s1	22.4µM*	i	-3.7%	.	?
CC(=O)N1N=C(c2cccs2)CC1c1cccc([N+](=O)[O-])c1 (configuration not stated)	?	i	-12.0%	i	10.5%
COc1ccc(-c2noc(=O)n2Cc2ccc(F)cc2Cl)cc1	?	i	-0.4%	i	20.6%
CCCn1c(NC(=O)c2cccc(C)c2C)nc2ccccc21	20µM*	i	-2.1%	i	?
CNc1nc(Nc2ccc(C)c(Cl)c2)c2cnn(C)c2n1	14.1µM*	i	0.0%	i	1.3%
COc1cccc(C2=CC(=O)C[C@H](c3ccc4c(c3)OCO4)C2)c1OC	12.6µM*	?	-0.4%	i	-2.5%
CN1C(=O)C2C3c4ccccc4C(c4ccccc43)[C@@H]2C1=O (some centres not stated)	1.6%	i	-1.3%	i	-1.8%
Cc1cccc(Cn2cc(/C=C/[N+](=O)[O-])c3ccccc32)c1	14.1µM*	i	1.3%	i	-16.0%
CCCOc1cccc(C2c3c(-c4ccccc4O)n[nH]c3C(=O)N2Cc2ccco2)c1 (configuration not stated)	0.0%	i	.	i	.
Cc1ccc(CCNC(=O)CSCc2nc(-c3ccc(C)cc3)oc2C)cc1	25.1µM*	i	.	i	.
CN(C(=O)C1CCCN(c2ncnc3c2nc2n3CCCCC2)C1)c1cccc(Cl)c1 (configuration not stated)	15.8µM*	i	-3.6%	i	0.2%
COCCCn1c(=N)c(C(=O)NC2CCCCC2)cc2c(=O)n3cc(C)ccc3nc21	7.2%	i	.	i	.
COCc1cccc(-c2csc(C(O)c3ccc(F)c(OC)c3)n2)c1 (configuration not stated)	?	i	.	?	10.5%
COc1ccc(C(=O)N/N=C/c2sc3ccccc3c2O)cc1	?	i	?	i	?
COc1ccc(C#Cc2ccc3c(c2)O[C@H](CN(C)S(=O)(=O)c2ccccc2F)[C@H](C)CN([C@H](C)CO)S3(=O)=O)cc1	26.2%	28.2µM*	.	i	-3.5%
CCSc1nnc(NC(=O)C2Cc3ccccc3CN2S(=O)(=O)CC)s1 (configuration not stated)	3.1%	3.55µM*	-1.0%	i	2.7%
C=C(C)Cn1c2ccc(NC(=O)NCc3ccc(F)cc3)cc2c(=O)n1C	-7.7%	i	.	i	-1.4%

Screening data deposited in PubChem BioAssay by National Center for Advancing Translational Sciences (NCATS).
